Screening data (PubChem)
VDR inh – Inhibitors of the vitamin D receptor (VDR): qHTS; Vitamin D3 receptor (Homo sapiens), P11473; VDR-SRC2-3 peptide fluorescence polarization, 2 h; Potency, µM, inactives show max response, negative = inhibition, usual class: inhibitors; 400,000 tested, 0.93% active
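VDR–SRC2-3 interaction, FP format. Cmpds 23 nl via pintool, brief spin, 2 h ambient incubation.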
ALOX12 inh – Primary qHTS assay for inhibitors of human arachidonate 12S-lipoxygenase (ALOX12): Round 2. Polyunsaturated fatty acid lipoxygenase ALOX12 (Homo sapiens), P18054. purified 12hLO, xylenol orange hydroperoxide absorbance. Potency, µM (highest dose often 108 µM), inactives show at the highest dose activity change, negative = inhibition, most hits filed as inhibitors. 580,000 tested, 1.1% active
Target sequence (P18054 whole entry, looked up): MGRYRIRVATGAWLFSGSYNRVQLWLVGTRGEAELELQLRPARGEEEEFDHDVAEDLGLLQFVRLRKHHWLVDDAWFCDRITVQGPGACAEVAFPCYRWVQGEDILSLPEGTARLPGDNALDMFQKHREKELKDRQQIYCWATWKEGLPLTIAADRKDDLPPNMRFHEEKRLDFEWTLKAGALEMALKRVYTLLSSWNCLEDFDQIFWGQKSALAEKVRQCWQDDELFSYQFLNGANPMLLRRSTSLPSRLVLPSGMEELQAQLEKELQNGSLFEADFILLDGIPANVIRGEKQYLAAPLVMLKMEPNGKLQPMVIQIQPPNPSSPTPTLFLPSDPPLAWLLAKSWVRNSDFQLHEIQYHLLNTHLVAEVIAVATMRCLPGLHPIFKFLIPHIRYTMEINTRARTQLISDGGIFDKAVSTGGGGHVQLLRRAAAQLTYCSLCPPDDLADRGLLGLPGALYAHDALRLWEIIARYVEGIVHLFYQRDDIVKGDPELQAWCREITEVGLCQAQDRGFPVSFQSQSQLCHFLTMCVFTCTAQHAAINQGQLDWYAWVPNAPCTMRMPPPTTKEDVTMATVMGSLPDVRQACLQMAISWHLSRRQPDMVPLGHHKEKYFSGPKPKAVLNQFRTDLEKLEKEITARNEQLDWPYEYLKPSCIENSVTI
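Purified human 12hLO (150 nM final) in 25 mM Hepes, 0.01% Triton X-100, pH 7.0 was preincubated 15 min at room temperature with compound. Then 40 uM arachidonic acid was added, 30 min. Hydroperoxide was read by Fe-XO absorbance ratio 573/405 nm.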
GCN5L2 inh – qHTS Assay for Inhibitors of GCN5L2; Histone acetyltransferase KAT2A (Homo sapiens), Q92830; GCN5L2 HAT assay, ThioGlo1 CoA-SH fluorescence; Potency, µM (doses to about 58.9 µM), for inactives: at the top dose activity change, negative = inhibition, most hits filed as inhibitors; 390,000 tested, 0.21% active
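GCN5L2 (20 nM) in 50mM HEPES pH 7.5, 0.1mM EDTA, 0.01% Tween-20 preincubated 15 min with compounds at room temperature. Reaction started with H3(1-25) 75uM, acetyl-CoA 70uM, ThioGlo1 50uM; CoA-thiol fluorescence (Ex340/Em540) read at 0 and 20 min.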
PLK1 PBD block – qHTS for Inhibitors of PLK1-PDB (polo-like kinase 1 - polo-box domain): Primary Screen; 360,000 tested, 2.8% active; Potency, µM, for inactives: max response, negative = inhibition, actives largely listed as inhibitors; Plk1 PBD binding of FITC phosphopeptide, fluorescence polarization; Serine/threonine-protein kinase PLK1 (Homo sapiens), P53350; AID 720504, 2013; further: series mostly up to about 57 µM; nearly all actives have a fitted effect of over 65% in size
* marks the source's active call; other numbers are inactive results; ! = repeats disagree; [ ] = another dose, or the depositor's remark. Rows were chosen to be rich in hits. Some 3% of all compounds tested hit in one or more screens of this group. The call rests on the fitted dose curve; in most records, active means well fitted curve in the direction sought with a large enough effect; inconclusive means small, poorly fitted or top-dose-only effect, or another doubt; inactive means no such curve, though single readings can be large; an effect the other way counts as inactive or inconclusive. On the % scale 0 is the no-effect control and ±100 the full control effect; potency means the concentration at half of the fitted maximal effect.

For O=C1NC(=O)C(Nc2ccccc2)C(=O)N1 the results were VDR inh 25.1µM*, ALOX12 inh -0.8% and PLK1 PBD block -25.4%.
Screening COc1cc2c(cc1OCc1ccccc1)N(C(=O)CC1CC1)CC21CCN(C)CC1 returned ALOX12 inh 3.7%[176 µM].
Screening CCN(CC)C(=O)Cn1cc(C=C2C(=O)N(C)C(=O)N(C)C2=O)c2ccccc21 returned VDR inh -7.7%, ALOX12 inh 0.0%, GCN5L2 inh 0.6% and PLK1 PBD block 29.9µM*.
For COc1ccc(-c2nc3ccc(C(=O)N4CCC5(CC4)OCCO5)cc3nc2-c2ccc(OC)cc2)cc1 the results were VDR inh 17.7%, ALOX12 inh -29.5%, GCN5L2 inh -20.8% and PLK1 PBD block -16.2%.
`COc1cccc(N2C(=O)NC(=O)/C(=C/c3ccc4c5c(cccc35)CC4)C2=O)c1` gave ALOX12 inh 39.8µM* and GCN5L2 inh -4.3%.
For C=CC[N+](CC#CCO)(CCCC)CCCC the results were ALOX12 inh 22.1%.
`CC1CCCCN1C(=O)Cn1cc(C=C2C(=O)N(C)C(=O)N(C)C2=O)c2ccccc21` (centres undefined) gave VDR inh -9.1%, ALOX12 inh 1.2%, GCN5L2 inh 1.4% and PLK1 PBD block 16.8µM*.
`c1csc(-c2ccc(-c3cccs3)s2)c1` gave ALOX12 inh -5.2%.
CCCn1c(=O)n(C)c(=O)c2c(SCC(=O)NC34CC5CC(CC(C5)C3)C4)nc(CC(C)C)nc21 was read as VDR inh -7.7%, ALOX12 inh 0.7%, GCN5L2 inh -0.6% and PLK1 PBD block 29.9µM*.
For CN=CNc1ccc(C)cc1C the results were ALOX12 inh 0.4%[176 µM].
For NCCc1cccs1 the results were ALOX12 inh 79.1%.
`COc1ccc(S(=O)(=O)NC[C@H]2C[C@@H]3CCN2C[C@@H]3CN2CCC(Cc3ccccc3)CC2)cc1` gave ALOX12 inh 20µM*.
CCOc1ccc(N2C(=O)/C(=C\c3cccs3)C(=O)NC2=S)cc1 was read as VDR inh 5.9%, ALOX12 inh inconclusive, GCN5L2 inh -22.6% and PLK1 PBD block 2.67µM*.
`Cc1ccc(NC2C(=O)NC(=O)NC2=O)cc1` gave VDR inh 14.1µM*, ALOX12 inh 2.2% and PLK1 PBD block -26.2%.
For O=C(N/N=C/c1c(O)n(C2CCCCC2)c(=S)[nH]c1=O)c1ccccc1 the results were VDR inh -27.8%, ALOX12 inh inconclusive, GCN5L2 inh -2.1% and PLK1 PBD block inconclusive.
Screening CC(C)C[C@H]1C(=O)N2CCCC2[C@]2(O)O[C@](NC(=O)[C@@H]3C=C4c5cccc6[nH]c(Br)c(c56)C[C@H]4N(C)C3)(C(C)C)C(=O)N12 (some centres undefined) returned VDR inh 17.8µM* and GCN5L2 inh -12.9%.
Screening [O-]/[N+](=C/c1cccnc1)c1ccc(Br)cc1 returned VDR inh 44.7µM*, ALOX12 inh -29.4%, GCN5L2 inh -3.8% and PLK1 PBD block 10.6µM*.
Cc1ccc(C(=O)N2[C@H]3CC[C@@H]2c2cnc(-c4ccccc4)nc2C3)cn1 was read as ALOX12 inh 1.0%.
Screening C[C@]12CC[C@@H]3c4ccc(OC(=O)N(CCCl)CCCl)cc4CC[C@H]3[C@@H]1CC[C@@H]2OP(=O)(O)O returned ALOX12 inh 21.7µM*.
For O=C1C(I)=CC(=C(c2cc(I)c(O)c(I)c2)c2ccccc2C(=O)O)C=C1I the results were VDR inh 35.5µM*, ALOX12 inh 5.1µM* and GCN5L2 inh 3.55µM*.
For CC[N+](CC)(CC)CCOc1cccc(OCC[N+](CC)(CC)CC)c1OCC[N+](CC)(CC)CC the results were VDR inh 8.9%, ALOX12 inh inconclusive, GCN5L2 inh 12.6µM* and PLK1 PBD block -10.5%.
